A selection: hits, their analogues and other compounds. The true share with any hit is near 3.5%.
GPR151 ag: activates the human receptor GPR151. PathHunter beta-arrestin GPR151 cells, luminescence. activation, % at 11.2 µM. actives 1% (n = 650,000). AID 1508602; in the data active = activation above about 4.9%;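 also: 0% = median of compound wells and 100% = cells with positive control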
Target sequence (Q8TDV0 whole entry, looked up): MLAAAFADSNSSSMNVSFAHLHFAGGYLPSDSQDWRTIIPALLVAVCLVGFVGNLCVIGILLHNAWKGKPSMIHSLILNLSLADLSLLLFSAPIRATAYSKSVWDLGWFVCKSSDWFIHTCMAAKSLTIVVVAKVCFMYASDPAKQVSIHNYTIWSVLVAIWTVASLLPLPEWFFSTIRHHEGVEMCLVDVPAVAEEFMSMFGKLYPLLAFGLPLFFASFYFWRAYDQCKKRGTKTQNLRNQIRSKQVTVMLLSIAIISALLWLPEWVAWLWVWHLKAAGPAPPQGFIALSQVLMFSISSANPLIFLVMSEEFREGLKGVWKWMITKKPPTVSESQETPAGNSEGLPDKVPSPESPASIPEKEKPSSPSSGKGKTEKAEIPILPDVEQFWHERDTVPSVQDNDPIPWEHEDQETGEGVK
MITF inh: blocks human microphthalmia-associated transcription factor; O75030; AlphaScreen MITF homodimerization, bead proximity signal; inhibition, % at 2.6 µM; actives 0.91% (n = 650,000); AID 1259374; in the data active = inhibition above about 50%;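 also: 0% = vehicle wells with protein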
TEAD-YAP block: TEAD-YAP interaction inhibition | HEK-TIYL cells, TEAD-Gal4/YAP UAS-luciferase luminescence | actives 1.4% (n = 640,000) | AID 1259422 | inhibition, % at 9.12 µM; in the data active = inhibition above about 32%;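 also: 0% = median of test compound wells and 100% = reference inhibitor wells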
FBW7 act: activators of human E3 ligase FBW7. AlphaScreen FBW7–phospho-cyclin E peptide binding, activator screen. Q969H0. normalized activity (activation), % at 26.1 µM. actives 0.13% (n = 650,000); in the data active = normalized activity above about 1.9%;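 also: purified mutant Fbw7 with reduced substrate affinity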
GPR151 confirm: human GPR151 activation, confirmation screen; shares compounds with GPR151 ag; GPR151 PathHunter beta-arrestin cells, luminescence, 90 min; % of EA-reagent control over plate median; activation, % at 11.2 µM; 6,700 tested, under 10 active;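 active = mean percent activation across replicates above the confirmation screen cutoff of 4.91%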
GPR119 counter: activates human GPR119 in a GPR151 counter-screen; shares compounds with GPR151 ag; GPR119 PathHunter beta-arrestin cells, luminescence, 90 min; 0 = compound-well median, 100 = enzyme-acceptor control; activation, % at 11.2 µM; actives 0.3% (n = 6,700); AID 1508611;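 active = mean percent activation in the counterscreen above 29.09%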;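 also: counterscreen on off-target GPR119 to flag nonselective hits from the GPR151 activator screen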
Starred values were filed as active, the others as inactive; ! = not active in a repeat.

Results for COc1ccc(S(=O)(=O)Nc2cccc(Br)c2)cc1C ?
GPR151 ag: 13.5*; MITF inh: -1.0; TEAD-YAP block: 2.4; FBW7 act: 0.0; GPR151 confirm: 1.3; GPR119 counter: 1.0

What do the screens show for `O=C(c1ccc2nc(-c3cccs3)c(-c3cccs3)nc2c1)N1CCOCC1`?
GPR151 ag: -0.8; MITF inh: -7.0; TEAD-YAP block: 3.2; FBW7 act: 0.3

What do the screens show for `COc1nn(C)cc1C(=O)NCC(=O)Nc1ccc2c(c1)Cc1ccccc1-2`?
GPR151 ag: 9.5*; MITF inh: 7.9; TEAD-YAP block: 3.6; FBW7 act: 0.1; GPR151 confirm: 0.8; GPR119 counter: 9.4

How did COc1cccc2cc(-c3cn4ccc(C)cc4n3)c(=O)oc12 do in these assays?
GPR151 ag: 1.4; MITF inh: -1.9; TEAD-YAP block: -69.5; FBW7 act: -0.1

What do the screens show for `CCOC(=O)c1csc(NC(=O)Nc2ccc(Cl)cc2)n1`?
GPR151 ag: -1.1; MITF inh: -5.7; TEAD-YAP block: -7.2; FBW7 act: -0.1

What do the screens show for `Cc1ccc(NC(=O)CSc2nnc(COc3c(C)cccc3C)n2N)cc1[N+](=O)[O-]`?
GPR151 ag: -1.6; MITF inh: 6.4; TEAD-YAP block: 4.8; FBW7 act: -0.1

How did CC(C)CCn1c(=O)c2sccc2n2c(CCCC(=O)O)nnc12 do in these assays?
GPR151 ag: 5.2*; MITF inh: 14.2; TEAD-YAP block: 1.5; FBW7 act: 0.5; GPR151 confirm: -0.1; GPR119 counter: -2.5

Results for CCCCCCCC(=O)C1=CN(Cc2ccccc2)C=C(C(=O)CCCCCCC)C1c1ccccc1[N+](=O)[O-] ?
GPR151 ag: -0.6; MITF inh: 6.5; TEAD-YAP block: 12.0; FBW7 act: 0.3

How did CCOC(=O)c1c(N)c(C#N)cn1-c1ccccc1 do in these assays?
GPR151 ag: 8.6*; MITF inh: 10.4; TEAD-YAP block: -12.2; FBW7 act: 0.0; GPR151 confirm: -0.6; GPR119 counter: -9.5

How did CCC(C)NCCOc1ccc(OC)cc1 (stereo not drawn) do in these assays?
GPR151 ag: 0.0; MITF inh: 3.8; TEAD-YAP block: -0.3; FBW7 act: 0.0

What do the screens show for `COc1ccc(-c2cccc3cnc(Nc4ccc(-n5cnc(N6CCOCC6)n5)cc4)nc23)cc1F`?
GPR151 ag: -0.1; MITF inh: -9.9; TEAD-YAP block: 1.4; FBW7 act: 0.8

What do the screens show for `Cc1cc(Br)ccc1OCC(=O)N1C(C)CCCC1C` (stereo not drawn)?
GPR151 ag: -0.8; MITF inh: -0.4; TEAD-YAP block: -21.8; FBW7 act: 0.0

Results for Cc1nc(N2CCCCC2)c2c(C)c(C(=O)N3CCN(c4ccccc4)CC3)sc2n1 ?
GPR151 ag: 5.3*; MITF inh: 2.6; TEAD-YAP block: 12.3; FBW7 act: 0.2; GPR151 confirm: -0.3; GPR119 counter: -1.2

How did Nn1c(SCC(=O)Nc2cccc(F)c2)nnc1-c1ccc(Cl)cc1 do in these assays?
GPR151 ag: 6.2*; MITF inh: -6.1; TEAD-YAP block: 0.7; FBW7 act: -0.2; GPR151 confirm: 0.2; GPR119 counter: 1.8

Results for COCCN=c1scc(-c2ccco2)n1/N=C/c1ccc(O)c(O)c1O ?
GPR151 ag: 0.3; MITF inh: 41.1; TEAD-YAP block: -9.2; FBW7 act: -0.5

Results for COC(=O)c1ccc(NC(=O)Cn2nc3n(C)c4ccccc4n3c(=O)c2=O)cc1 ?
GPR151 ag: 8.8*; MITF inh: 3.0; TEAD-YAP block: -12.3; FBW7 act: -0.1; GPR151 confirm: 0.9; GPR119 counter: 1.9

Results for CC/C(C)=N/NC(=O)c1ccc(C(=O)N/N=C(\C)CC)cc1 ?
GPR151 ag: 8.3*; MITF inh: -16.9; TEAD-YAP block: 4.3; FBW7 act: 0.1; GPR151 confirm: -0.2; GPR119 counter: 5.6

How did O=C(NCc1ccco1)c1nc2c(nnn2Cc2ccc(F)cc2)c(=O)[nH]1 do in these assays?
GPR151 ag: 5.3*; MITF inh: 10.1; TEAD-YAP block: 7.9; FBW7 act: 0.8; GPR151 confirm: 0.1; GPR119 counter: -4.7

What do the screens show for `O=C(Nc1ccccc1)c1ccc2nc(-c3cccs3)sc2c1`?
GPR151 ag: -3.5; MITF inh: 2.1; TEAD-YAP block: -59.2; FBW7 act: 0.0

What do the screens show for `CCOc1ccccc1OCCN1CCCCC1`?
GPR151 ag: -0.4; MITF inh: 39.3; TEAD-YAP block: -4.9; FBW7 act: 0.7

What do the screens show for `COc1cc(C=C2C(=O)N(C)C(=O)N(C)C2=O)cc(I)c1OC`?
GPR151 ag: -0.9; MITF inh: 25.0; TEAD-YAP block: -16.7; FBW7 act: 0.0

Results for COc1ncc(-c2cncc(-c3cccc(O)c3)n2)c(OC)n1 ?
GPR151 ag: 12.6*; MITF inh: 7.4; TEAD-YAP block: -32.6; FBW7 act: -0.1; GPR151 confirm: 1.1; GPR119 counter: 6.0

What do the screens show for `O=C(O)[C@H]1/C(=C/CO)O[C@@H]2CC(=O)N21`?
GPR151 ag: 4.9*!; MITF inh: -1.2; TEAD-YAP block: -7.0; FBW7 act: 0.0; GPR151 confirm: 0.4; GPR119 counter: 2.9

Results for N#Cc1cccc(CSc2nc3ccncc3[nH]2)c1 ?
GPR151 ag: -0.7; MITF inh: 5.9; TEAD-YAP block: 2.5; FBW7 act: 0.8

How did Brc1cccc(OCCN2CCNCC2)c1 do in these assays?
GPR151 ag: -2.3; MITF inh: 29.1; TEAD-YAP block: -10.3; FBW7 act: -0.7

What do the screens show for `O=C1c2ccccc2C(=O)C1(Nc1ccc(Br)cc1)c1ccccc1`?
GPR151 ag: 6.9*; MITF inh: -4.7; TEAD-YAP block: 16.0; FBW7 act: 0.0; GPR151 confirm: -0.2; GPR119 counter: -2.9

Results for CC(=O)N1CCc2cc(Br)cc(S(=O)(=O)Nc3noc4ccccc34)c21 ?
GPR151 ag: 19.0*; MITF inh: -17.4; TEAD-YAP block: -7.2; FBW7 act: 0.3; GPR151 confirm: -0.5; GPR119 counter: -15.4

What do the screens show for `COc1ccccc1C(=O)Nc1ccc2c(C)cc(=O)oc2c1`?
GPR151 ag: 17.0*; MITF inh: 13.0; TEAD-YAP block: -65.0; FBW7 act: 0.2; GPR151 confirm: -0.7; GPR119 counter: -5.8

How did Cc1nc(NCC2CC2)sc1-c1ccn(CCN2CCOCC2)n1 do in these assays?
GPR151 ag: -0.2; MITF inh: -7.0; TEAD-YAP block: -4.6; FBW7 act: -0.1

Results for COCCNC(=O)[C@@H]1C[C@H](NCc2ccccc2)CN1Cc1ccccc1Cl ?
GPR151 ag: 8.5*; MITF inh: 5.0; TEAD-YAP block: -3.9; FBW7 act: 1.0; GPR151 confirm: -0.3; GPR119 counter: 0.5

Compound activity: PubChem, The Scripps Research Institute Molecular Screening Center
